# High-throughput results as filed in PubChem BioAssay.
# Yeast superoxide: lowers age-related superoxide in aged yeast cells; S. cerevisiae aged cells, superoxide DHE fluorescence; hits give low values; superoxide response (% of plate mean), % at 10 µM; actives 0.18% (n = 330,000); AID 2690;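 active means superoxide response under a set limit, about three screen SD below normal, cut at about 65% in these data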;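 further: yeast aged for seven days with compound at 30 °C before DHE staining; 100% = average MFI of all compound-treated wells on the plate with controls excluded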
# dFosB act-1: activators of mouse delta FosB homodimer; actives 0.99% (n = 340,000); P13346; activation, % at 25 µM; purified delta FosB, TAMRA-CDK5 oligo fluorescence polarization; percent of positive-control signal above neutral wells;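 active means mean activation above about 17%, with every replicate also reaching it, limit read from the data, passing the limit was not always enough; inconclusive means only one of the two conditions met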
# Target sequence (P13346 whole entry, looked up): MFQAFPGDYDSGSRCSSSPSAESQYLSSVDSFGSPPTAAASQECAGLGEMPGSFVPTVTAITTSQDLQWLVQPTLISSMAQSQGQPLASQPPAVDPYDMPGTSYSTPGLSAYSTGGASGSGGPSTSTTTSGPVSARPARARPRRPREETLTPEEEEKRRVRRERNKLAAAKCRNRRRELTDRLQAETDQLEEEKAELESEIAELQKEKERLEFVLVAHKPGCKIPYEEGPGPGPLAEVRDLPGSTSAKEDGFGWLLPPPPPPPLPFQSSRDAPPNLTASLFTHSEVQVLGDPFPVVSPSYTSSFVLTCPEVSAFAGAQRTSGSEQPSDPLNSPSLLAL
# NALP1 inh: blocks the NALP1 inflammasome reconstituted in yeast. S. cerevisiae NALP1/ASC/caspase-1 growth, X-gal OD620, 72 h. inhibition, % at 10 µM. actives 0.61% (n = 280,000); in the data active means inhibition mostly above about 24%, no sharp cut-off; inactive means mostly below about 32%
# UBC13 inh: inhibitors of human UBC13 polyubiquitin chain formation | actives 0.47% (n = 330,000) | inhibition, % at 20 µM | TR-FRET | P61088; in the data active means inhibition above about 45%, passing the limit was not always enough; inconclusive means no clear call, values can overlap the other calls
# Target sequence (P61088 whole entry, looked up): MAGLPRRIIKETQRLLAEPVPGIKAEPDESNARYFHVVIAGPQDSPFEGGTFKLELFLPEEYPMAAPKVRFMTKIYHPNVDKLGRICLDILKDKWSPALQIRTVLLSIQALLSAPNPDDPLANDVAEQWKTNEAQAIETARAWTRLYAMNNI
# GRIN3A LBD mod: modulators (binders) of human NR3A ligand-binding domain; actives 2.5% (n = 340,000); NR3A LBD differential scanning fluorimetry, Tm shift; 0% = protein alone, 100% = glycine-bound protein; Tm shift relative to glycine control, % at 25 µM;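 active means melting temperature shift of at least 10% of the positive control shift, at one fixed dose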
# dFosB act-2: activators of mouse delta FosB homodimer DNA binding | shares compounds with dFosB act-1 | purified delta FosB, TAMRA-CDK5 oligo fluorescence polarization; normalised: neutral wells 0, positive control 100 | activation, % at 24.9 µM | 2,400 tested, under 10 active | AID 588690;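 active means highest replicate activation at or above 34% and every replicate reaching that threshold; inconclusive means meets only one of the two criteria; inactive means meets neither criterion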;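 further: higher polarization means more probe DNA bound by delta FosB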
# Starred values were filed as active, the others as inactive; i = inactive; ? = inconclusive; . = not tested or not shown. In the library only some 4.3% were active in any assay of this set; here they are far more common.
SMILES,Yeast superoxide,dFosB act-1,NALP1 inh,UBC13 inh,GRIN3A LBD mod,dFosB act-2
COc1cc(-c2cc3nc(C)c(C)c(=O)n3[nH]2)cc(OC)c1OC,86,22*,12,6,0,5
Cc1ccc2c(CN3CCN(Cc4ccccc4)CC3)cc(=O)oc2c1C,105,-19,24,4,1,.
Cc1cccn2c(=O)c(/C=N/O)c(Nc3ccccc3F)nc12,89,20*,.,-25,-1,1
Cc1ccc(S(=O)(=O)NCC(=O)OCC(=O)NCc2cccs2)cc1,108,-6,.,5,1,.
CC(Nc1nc(N2CCNCC2)nc2ccccc12)c1ccccc1 (configuration not stated),95,48*,12,-5,-2,5
CC(/C=C1\SC(=O)N(CC(=O)Nc2cccc(O)c2)C1=O)=C\c1ccccc1,98,24*,36,-1,19*,3
CCOC(=O)c1cc[n+](CC(=O)c2ccc(F)cc2)cc1,101,-8,13,-14,-3,.
CNc1nc(Nc2ccc([N+](=O)[O-])cc2)nc(OCC(F)(F)F)n1,102,0,9,-2,4,.
COc1ccc(CNCC(O)(c2ccc(Cl)cc2)c2ccc(Cl)cc2)cc1,89,21*,25,12,-8,0
O=[N+]([O-])c1ccc2[nH]c3nc4ccccc4nc3c2c1,78,38*,5,-13,-8,8
Cc1c(Cl)cccc1NC(=O)Cn1cc(C(F)(F)F)cc(Cl)c1=O,102,57*,-3,5,-4,1
Cc1ccc(-c2nn(-c3ccc(F)cc3)cc2C(=O)N(C)CC(=O)Nc2ccc(N3CCOCC3)cc2)cc1,99,-5,.,-1,-7,.
CCOC(=O)N1CCN(S(=O)(=O)c2ccc(C(=O)Nc3nc4ccccc4s3)cc2)CC1,98,23*,-1,-7,1,0
COc1ccc(S(=O)(=O)N2CCOCC2)cc1NC(=O)c1cccc2c(=O)c(C)c(-c3ccccc3)oc12,110,45*,27,30,-2,5
O=C(COc1ccc(Cl)cc1)Nc1ccc(NC(=O)c2ccco2)cc1,95,25*,1,0,17*,9
Cc1ccc(OCC(=O)N(C)CC(=O)Nc2ccc(Cl)c(C(F)(F)F)c2)c([N+](=O)[O-])n1,95,-9,.,12,0,.
O=C(Nc1ccc(CN2CCOCC2)cc1)c1ccc(-c2cccc(Cl)c2)o1,93,-20,18,10,2,.
Cc1ccnc(NC(=O)c2cccc(OC(F)F)c2)n1,93,10,0,0,1,.
O=C(Nc1ccc(Cl)c([N+](=O)[O-])c1)Nc1nc2ccccc2s1,111,.,11,-1,.,.
COc1ccc(C(=O)Nc2ccc3c(c2)C(=O)NC3=O)cc1,92,49*,6,-17,0,3
Cc1cc2cc(CNC(=O)c3ccc(S(=O)(=O)N4CCCCC4)cc3)ccc2n1C,114,33*,22,-12,2,2
COc1cccc(C(=O)NCc2nnc(SCC(=O)Nc3nccs3)n2-c2ccccc2)c1,92,28*,11,2,8,3
COc1ccc2c(c1)[nH]c1c(=O)n(/N=C/c3ccc(OC)c(CN4CCCC4)c3)cnc12,90,66*,17,9,-1,?
O=[N+]([O-])c1ccc(O)c(Nc2ncnc3ccccc23)c1,100,-1,15,-10,0,.
CCOC(=O)COc1ccccc1/C=N\NC(=O)c1cc2c(ccc3ccccc32)o1,93,-5,14,-21,0,.
SMILES,Yeast superoxide,dFosB act-1,NALP1 inh,UBC13 inh,GRIN3A LBD mod,dFosB act-2
Nc1c(S(=O)(=O)c2cccs2)c2nc3ccccc3nc2n1Cc1cccs1,112,26*,0,10,2,0
Cn1c(COc2ccc(C(=O)O)cc2)nc2ccccc21,99,1,2,1,1,.
CCCSc1nc2c(cnn2-c2ccc(F)cc2)c(=O)[nH]1,108,48*,29,-12,0,-7
COc1ccc(OC)c(NC(=O)C2CCN(c3ncccn3)CC2)c1,97,3,20,4,1,.
N#Cc1ccc(NC(=O)c2cc(-c3cccs3)on2)cc1,114,22*,-4,10,-4,6
COC(=O)c1ccccc1NC(=O)COC(=O)C1CCCCC1,93,0,.,6,1,.
Cc1ccc2nc(N(CCN(C)C)C(=O)c3ccc4ccccc4c3)sc2c1,106,26*,34,20,12*,6
CCOc1ccc(C(=O)NCC(=O)Nc2ccc(N3CCOCC3)cc2)cc1OCC,79,-4,-14,2,-2,.
CNC(=O)NC(=O)CSc1nnc(C(F)(F)F)n1C,115,2,-1,-1,2,.
CN(CC(=O)Nc1ccc(Cl)c(C(F)(F)F)c1)C(=O)c1cc(-c2ccncc2)nc2ccccc12,115,66*,.,1,21*,0
O=S(=O)(Cc1ccccc1)N(O)c1ccccc1,98,1,10,-42,2,.
Cc1cc(NC(=O)CSc2nc3c(c(=O)n2-c2ccc(Br)cc2)SCC3)no1,86,42*,11,-3,2,6
COc1cccc(C(=O)Nc2ccc3c(c2)C(=O)NC3=O)c1,87,23*,14,-6,-3,3
Cn1nnc(NC(=S)NC(=O)c2ccc(-c3ccc(Br)cc3)o2)n1,90,33*,-13,-6,-2,1
CCOC(=O)c1cccc(NC(=O)Cn2c(CC(=O)NC)nc3ccccc32)c1,100,41*,-12,16,-1,1
COC(=O)NCC(c1ccco1)N1CCN(c2ccc(OC)cc2)CC1 (configuration not stated),111,-3,-11,-8,2,.
CC(Oc1ccc(Cl)cc1Cl)C(=O)NNC(=O)c1ccncc1 (configuration not stated),100,-9,.,2,7,.
COc1ccc(-c2cc3c(=O)n(CC(=O)Nc4cccc(Cl)c4)ncn3n2)cc1,90,42*,14,-3,-2,2
O=C1CCN(Cc2ccccc2)N1,67,-4,17,-2,3,.
CC(C)Cn1c(SC(C)C(=O)NC2CC2)nnc1-c1ccccc1F (configuration not stated),92,-4,.,-9,0,.
